Inconclusive results are not listed. Entries that show only a call come without a potency. Activity calls are given as the source filed them. The call rests on the fitted dose curve; in most records, active means well fitted cell-killing curve with a large enough effect; inconclusive means small, poorly fitted or top-dose-only effect, or effect the other way; inactive means no such curve, though single readings can be large or run the other way.
Assay: Quantitative High-Throughput drug screen in 47 multiple myeloma cell lines against the NCATS MIPE library collection: UTMC2_PLB cell viability assay (AID 1919868); further: nearly all actives have a fitted effect of over 55% in size
Conditions: CellTiter-Glo ATP luminescence, 48 h; viability (% of DMSO control): at 45.8 µM (top of the series)
Procedure, shortened: (§1)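 Myeloma cells (500/well) treated with MIPE 4.0 compounds for 48 h at 37 °C, 5% CO2. Viability read as ATP via CellTiter-Glo luminescence after 5 min at RT; DMSO-only wells = 100%, media-only = 0% viability.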
Potency means the concentration at half of the fitted maximal effect.

Compound | Potency
NC(=O)c1cccc2[nH]c(-c3ccc([C@H]4CCCN4)cc3F)nc12 | inactive
O=C(O)[C@H]1O[C@H](Oc2cc3oc(-c4ccccc4)cc(=O)c3c(O)c2O)[C@H](O)[C@@H](O)[C@H]1O | inactive
O=C(N[C@@H](c1ccccc1)[C@@H]1CCCCN1)c1cccc(C(F)(F)F)c1Cl | inactive
CN(C[C@@H]1COCCO1)S(=O)(=O)Nc1ccc2ccc3ncc(-c4cnn(C)c4)cc3c(=O)c2c1 | 3.32 µM (active)
N#CC(=C(N)Sc1ccccc1N)C(C#N)=C(N)Sc1ccccc1N | 8.33 µM (active)
O=c1cc(-c2ccc(O)cc2)oc2cc(O)cc(O)c12 | inactive
Clc1ccc(-c2nc3sccn3c2C=NOCc2ccc(Cl)c(Cl)c2)cc1 | inactive
COc1ccc(-n2c(C)c([N+](=O)[O-])c3ccc(O)cc32)cc1 | inactive
CO[C@H]1C[C@@H]2CC[C@@H](C)[C@@](O)(O2)C(=O)C(=O)N2CCCC[C@@H]2C(=O)O[C@H]([C@H](C)C[C@@H]2CC[C@H](OP(C)(C)=O)[C@H](OC)C2)CC(=O)[C@H](C)C=C(C)[C@@H](O)[C@@H](OC)C(=O)[C@H](C)C[C@H](C)C=CC=CC=C1C | inactive
Cc1nnc(C(C)C)n1C1C[C@H]2CC[C@@H](C1)N2CC[C@H](NC(=O)C1CCC(F)(F)CC1)c1ccccc1 (stereo partly specified) | inactive
OC[C@H]1O[C@@H](Oc2cc(O)cc(C=Cc3ccc(O)cc3)c2)[C@H](O)[C@@H](O)[C@H]1O | inactive
C[C@]12CC[C@@H]3c4ccc(O)cc4CC[C@H]3[C@H]1C[C@@H](O)[C@H]2O | inactive
CS(=O)(=O)N(Cc1ccco1)CC(O)Cn1c2ccccc2c2ccccc21 (stereo unspecified) | inactive
OC[C@H]1O[C@@H](n2cnc3c2NC=NC[C@@H]3O)C[C@H]1O | inactive
Cc1ccc(F)c(NC(=O)Nc2ccc(-c3cccc4[nH]nc(N)c34)cc2)c1 | 8.33 µM (active)
O=C1NC(=O)C(=Cc2ccc3nccnc3c2)S1 | 3.63 µM (active)
CCNc1cc(NC2CCC(O)CC2)nc(Nc2ccc3c(ccn3Cc3ccccc3)c2)n1 (stereo unspecified) | 37.2 µM (active)
COc1ccc(Cc2nccc3cc(OC)c(OC)cc23)cc1OC | inactive
N[C@H](CSC(c1ccccc1)(c1ccccc1)c1ccccc1)C(=O)O | 9.35 µM (active)
CC(=O)O[C@]1(C(C)=O)CC[C@@H]2[C@@H]3C[C@H](C)C4=CC(=O)CC[C@]4(C)[C@H]3CC[C@@]21C | inactive

Assay: Quantitative High-Throughput drug screen in 47 multiple myeloma cell lines against the NCATS MIPE library collection: PE2_PLB cell viability assay (AID 1919869); further: nearly all actives have a fitted effect of over 35% in size
Conditions: PE2_PLB myeloma cells viability, ATP luminescence, 48 h; series mostly up to 45.8 µM
Procedure, shortened: as §1

Compound | Potency
O=c1[nH]cnc2c1ncn2[C@H]1CC[C@@H](CO)O1 | inactive
CC(C)[C@H](CO)Nc1nc(Nc2ccc(C(=O)O)c(Cl)c2)c2ncn(C(C)C)c2n1 | 23.5 µM (active)
CNC(=O)c1ccccc1Sc1ccc2c(C=Cc3ccccn3)n[nH]c2c1 | 20.9 µM (active)
NC1=N[C@@]2(c3cc(NC(=O)c4ccc(F)cn4)ccc3F)COC[C@@H]2CS1 | 23.5 µM (active)
CN(C)CCC=C1c2ccccc2COc2ccc(CC(=O)O)cc21 | inactive
CC1(C)CCC(CN2CCN(c3ccc(C(=O)NS(=O)(=O)c4ccc(NCC5CCOCC5)c([N+](=O)[O-])c4)c(Oc4cnc5[nH]ccc5c4)c3)CC2)=C(c2ccc(Cl)cc2)C1 | 16.6 µM (active)
CCC(CC)[C@H](NC(C)=O)[C@@H]1[C@H](O)[C@@H](C(=O)O)C[C@@H]1N=C(N)N | inactive
CCn1cc(C(=O)O)c(=O)c2ccc(C)nc21 | inactive
Nc1nc(F)nc2c1ncn2[C@@H]1O[C@H](COP(=O)(O)O)[C@@H](O)[C@H]1O | inactive
O=C(O)CCC1CCC(c2cc(F)ccc2F)(S(=O)(=O)c2ccc(Cl)cc2)CC1 (stereo unspecified) | inactive
COc1ccc(-c2oc3c(CC=C(C)C)c(OC4O[C@H](CO)[C@@H](O)[C@H](O)[C@@H]4O)cc(O)c3c(=O)c2OC2O[C@@H](C)[C@H](O)[C@@H](O)[C@@H]2O)cc1 (stereo partly specified) | 23.5 µM (active)
CCOC(=O)O[C@]1(C(=O)OCCl)CC[C@@H]2[C@H]3CCC4=CC(=O)C=C[C@]4(C)[C@@H]3[C@@H](O)C[C@@]21C | inactive
CC1(C)CCC[C@@]2(C)[C@@H]1CC[C@@]1(C)OC(=O)C[C@H]21 | inactive
CCC(=O)NC[C@H](Cc1ccc(OCCc2nc(-c3ccccc3)oc2C)cc1)NC(C)=CC(=O)c1ccc(C(F)(F)F)cc1 | 11.8 µM (active)
O=C(Nc1ccccc1-c1cn2c(CN3CCNCC3)csc2n1)c1cnc2ccccc2n1 | 8.33 µM (active)
CNC(=O)c1ccc2cc(C3(O)CCn4cncc43)ccc2c1 (stereo unspecified) | inactive
Oc1ccc(C2CCN(c3ccnc4ccccc34)CC2)cc1O | 16.6 µM (active)
O=C(CCN1CCN(C(=O)OCc2cc(Cl)cc(Cl)c2)CC1)c1ccc2[nH]c(=O)oc2c1 | inactive
CCCCCN(C)CCC(O)(P(=O)(O)O)P(=O)(O)O | inactive

Assay: Quantitative High-Throughput drug screen in 47 multiple myeloma cell lines against the NCATS MIPE library collection: PCM6_Riken cell viability assay (AID 1919870); further: nearly all actives have a fitted effect of over 30% in size
Conditions: CellTiter-Glo ATP, 48 h; series mostly up to 45.8 µM
Procedure, shortened: as §1

Compound | Potency
O=C(N[C@@H](c1ccccc1)[C@@H]1CCCCN1)c1cccc(C(F)(F)F)c1Cl | 23.5 µM (active)
CN(C[C@@H]1COCCO1)S(=O)(=O)Nc1ccc2ccc3ncc(-c4cnn(C)c4)cc3c(=O)c2c1 | 1.05 µM (active)
O=c1[nH]cnc2c1ncn2[C@H]1CC[C@@H](CO)O1 | inactive
CNC(=O)c1ccccc1Sc1ccc2c(C=Cc3ccccn3)n[nH]c2c1 | 7.43 µM (active)
NC1=N[C@@]2(c3cc(NC(=O)c4ccc(F)cn4)ccc3F)COC[C@@H]2CS1 | 11.8 µM (active)
CN(C)CCC=C1c2ccccc2COc2ccc(CC(=O)O)cc21 | inactive
CC1(C)CCC(CN2CCN(c3ccc(C(=O)NS(=O)(=O)c4ccc(NCC5CCOCC5)c([N+](=O)[O-])c4)c(Oc4cnc5[nH]ccc5c4)c3)CC2)=C(c2ccc(Cl)cc2)C1 | 0.148 µM (active)
CCC(CC)[C@H](NC(C)=O)[C@@H]1[C@H](O)[C@@H](C(=O)O)C[C@@H]1N=C(N)N | inactive
CCn1cc(C(=O)O)c(=O)c2ccc(C)nc21 | inactive
Nc1nc(F)nc2c1ncn2[C@@H]1O[C@H](COP(=O)(O)O)[C@@H](O)[C@H]1O | inactive
O=C(O)CCC1CCC(c2cc(F)ccc2F)(S(=O)(=O)c2ccc(Cl)cc2)CC1 (stereo unspecified) | 13.2 µM (active)
COc1ccc(-c2oc3c(CC=C(C)C)c(OC4O[C@H](CO)[C@@H](O)[C@H](O)[C@@H]4O)cc(O)c3c(=O)c2OC2O[C@@H](C)[C@H](O)[C@@H](O)[C@@H]2O)cc1 (stereo partly specified) | 16.6 µM (active)
CCOC(=O)O[C@]1(C(=O)OCCl)CC[C@@H]2[C@H]3CCC4=CC(=O)C=C[C@]4(C)[C@@H]3[C@@H](O)C[C@@]21C | inactive
CC1(C)CCC[C@@]2(C)[C@@H]1CC[C@@]1(C)OC(=O)C[C@H]21 | inactive
Cc1ccc(F)c(NC(=O)Nc2ccc(-c3cccc4[nH]nc(N)c34)cc2)c1 | 23.5 µM (active)
CCNc1cc(NC2CCC(O)CC2)nc(Nc2ccc3c(ccn3Cc3ccccc3)c2)n1 (stereo unspecified) | 20.9 µM (active)
CCC(=O)NC[C@H](Cc1ccc(OCCc2nc(-c3ccccc3)oc2C)cc1)NC(C)=CC(=O)c1ccc(C(F)(F)F)cc1 | inactive
O=C(Nc1ccccc1-c1cn2c(CN3CCNCC3)csc2n1)c1cnc2ccccc2n1 | 10.5 µM (active)
CNC(=O)c1ccc2cc(C3(O)CCn4cncc43)ccc2c1 (stereo unspecified) | inactive
Oc1ccc(C2CCN(c3ccnc4ccccc34)CC2)cc1O | 13.2 µM (active)
O=C(CCN1CCN(C(=O)OCc2cc(Cl)cc(Cl)c2)CC1)c1ccc2[nH]c(=O)oc2c1 | inactive
CCCCCN(C)CCC(O)(P(=O)(O)O)P(=O)(O)O | inactive

From PubChem BioAssay (NCATS)
